Rows were chosen to be rich in hits. Some 0.28% of all compounds tested hit in one or more screens of this group.
PI4K2A inh – inhibitors of human PI4K2A; 420,000 tested, 0.13% active; purified PI4K2A, ADP-Glo luminescence, 1 h; stronger effect = lower value; activity change, negative = inhibition, % at 76.9 µM; Q9BTU6; in the data active means activity change below about -50%; inconclusive means mostly about -30% to -49%;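 further: -100% = wells without enzyme as full effect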
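PI4K2A activity was measured by ADP-Glo luminescence: enzyme (4 ug/mL stock) and phosphatidylinositol (1.2 mM stock) in Tris pH 7.5/MgCl2/EGTA/Triton X-100 buffer were reacted with ATP (300 microM stock) for one hour at ambient temperature.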
USP2a inh – blocks human ubiquitin-specific protease USP2a; Potency, µM (highest dose often 38.3 µM), inactives show top-dose activity change, negative = inhibition, usual class: inhibitors; 330,000 tested, 0.01% active; O75604; USP2 core, Ub-CHOP2 coupled fluorogenic reporter, 485/531;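 further: potency means the concentration at half of the fitted maximal effect; plate controls were DMSO wells for no effect and full inhibition by NEM control for full effect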
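Cell-free coupled assay: 10nM USP2 core preincubated 30min RT with compound in Tris-HCl pH 8.0/CaCl2/CHAPS buffer, then 25nM Ub-CHOP2 and 25nM reporter substrate; fluorescence (Ex 485/Em 531) read after 60min RT, normalized to NEM inhibition, concentration-response curves fitted.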
Tb PGK inh – blocks T. brucei phosphoglycerate kinase. P07378. PGK/GAPDH coupled, Kinase-Glo luminescence, 60 min. Potency, µM (series often up to 57.5 µM), inactives show top-dose activity change, negative = inhibition, hits mostly inhibitors. 380,000 tested, 0.043% active. AID 602233; further: potency means the concentration at half of the fitted maximal effect; on the % scale 0 is the no-effect control and ±100 the full control effect; nearly all actives have a fitted effect of over 60% in size
Target sequence (P07378 whole entry, looked up): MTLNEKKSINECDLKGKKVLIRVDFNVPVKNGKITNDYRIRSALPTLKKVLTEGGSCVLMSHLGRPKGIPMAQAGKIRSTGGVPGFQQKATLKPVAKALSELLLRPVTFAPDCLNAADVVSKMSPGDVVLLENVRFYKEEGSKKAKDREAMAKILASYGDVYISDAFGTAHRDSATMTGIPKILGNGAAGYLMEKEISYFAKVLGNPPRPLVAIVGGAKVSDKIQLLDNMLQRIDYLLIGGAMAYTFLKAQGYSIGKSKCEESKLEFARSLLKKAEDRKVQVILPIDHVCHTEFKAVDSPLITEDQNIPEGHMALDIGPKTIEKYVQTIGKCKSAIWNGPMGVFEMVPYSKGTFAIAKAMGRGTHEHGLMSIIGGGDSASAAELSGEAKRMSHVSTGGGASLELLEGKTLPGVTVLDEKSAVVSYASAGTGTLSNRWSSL
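Recombinant glycosomal PGK reaction used 1,3-bisphosphoglycerate generated in-well by GAPDH (100nM final) in 100mM TEA pH 7.6, 5mM MgCl2, 0.01% Tween-20. After 60 minutes at room temperature, ATP was read by Kinase-Glo Plus luminescence end-point.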
Pin1 inh – blocks the human prolyl isomerase Pin1; Pin1 FP peptide displacement, HiFluor488, 10 min; Potency, µM (highest dose often 115 µM), for the others: at the top dose activity, negative = inhibition, hits mostly inhibitors; 390,000 tested, 0.009% active; Q13526; AID 504891; active means well fitted inhibition curve with a large enough effect in the polarisation, with a control signal flat, not every such curve was filed as active; inconclusive means small, poorly fitted or top-dose-only effect, or effect the other way, or a change in a side signal; inactive means no such curve, though single readings can be large or run the other way; the % refers to the polarisation; further: potency means the concentration at half of the fitted maximal effect; on the % scale 0 is the no-effect control and ±100 the full control effect
Tb PFK inh-1 – inhibitors of T. brucei phosphofructokinase. O15648. Potency, µM (doses to about 57.5 µM), inactives show at the top dose activity, negative = inhibition, hits mostly inhibitors. 330,000 tested, 0.17% active. T. brucei PFK, ADP-Glo luminescence;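 further: potency means the concentration at half of the fitted maximal effect; 0% = uninhibited 1x PFK enzyme wells and -100% = no-enzyme wells; nearly all actives have a fitted effect of over 60% in size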
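In TEA buffer at pH 8.0 with 5 mM MgCl2, enzyme (1.25 nM) converted F6P (0.5 mM) and ATP (0.1 mM) for 45 min at room temperature. ADP product was read by luciferase luminescence.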
TbPFK ATP – Tb phosphofructokinase inhibition, orthogonal luminescence; 1,100 tested, 47% active; Tb PFK enzyme, ATP depletion, Kinase-Glo Plus luminescence; AID 504636; shares compounds with Tb PFK inh-1; Potency, µM (highest dose often 57.5 µM), for the others: top-dose inhibition; calls by dose curve; further: potency means the concentration at half of the fitted maximal effect; nearly all actives have a fitted effect of over 60% in size
Tb PFK inh-2 – validation of T. brucei phosphofructokinase inhibitors | shares compounds with Tb PFK inh-1 | purified T. brucei PFK, ADP-Glo luminescence, 45 min | Potency, µM (series often up to 57.5 µM), inactives show at the top dose activity change, negative = inhibition, usual class: inhibitors | 1,100 tested, 41% active | AID 504637;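 further: potency means the concentration at half of the fitted maximal effect; plate controls were full PFK enzyme control for no effect and no enzyme control for full effect; nearly all actives have a fitted effect of over 60% in size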
Active calls of the source: *; i = inactive; ? = inconclusive; / = no result given; [ ] = dose if it differs, or a comment. Unless noted, the call rests on the fitted dose curve; in most records, active means well fitted curve in the direction sought with a large enough effect; inconclusive means small, poorly fitted or top-dose-only effect, or another doubt; inactive means no such curve, though single readings can be large; an effect the other way counts as inactive or inconclusive.

SMILES | PI4K2A inh | USP2a inh | Tb PGK inh | Pin1 inh | Tb PFK inh-1 | TbPFK ATP | Tb PFK inh-2
C/C(=N\NC(=O)Cc1ccc(Cl)c(Cl)c1)c1cccnc1 | -2 | 0% | -1% | 0% | 19µM* | 12µM* | ?
O=C(COc1ccc([N+](=O)[O-])cc1)Nc1ccncc1 | -1 | 0% | 7% | -1% | ? | ? | ?
CCC(=O)NC(c1ccc(C)s1)c1cc(Cl)c2cccnc2c1O (stereo unspecified) | / | / | / | 4% | / | / | /
COCCNC(=O)/C(C#N)=C/c1ccc(O)cc1 | -69* | 9% | ? | 1% | ? | -22% | ?
Cc1cc2[nH]c3c(=O)n(Cc4ccccc4F)ncc3c2s1 | / | / | / | -3% | / | / | /
Cc1ccccc1-c1nn[nH]n1 | -1 | 1% | -6% | 0% | 3% | / | /
O=C(OCc1ccc(Cl)c(Cl)c1)c1ccc[nH]1 | 2 | 1% | -2% | 1% | ? | 24µM* | 21µM*
Oc1ccc(N=Nc2ccccc2-c2nn[nH]n2)c(O)c1 | -9 | -2% | / | ? | ? | -29% | ?
COc1ccc(/C=N\NC(=O)CC(=O)Nc2cccc(Cl)c2)cc1OC | -5 | 0% | i | -1% | 0% | / | /
C=CCn1c(SCC)nc2sc3c(c2c1=O)CCc1ccccc1-3 | 3 | 4% | -7% | 12% | 7% | / | /
Cc1nnc(NCCc2ccccc2)[nH]c1=O | -1 | 1% | -9% | -2% | ? | 24µM* | 27µM*
Cc1c(F)cc2c(=O)c(C(=O)O)cn3c2c1CCC3C (stereo unspecified) | 1 | / | / | / | / | / | /
CCN(CC)CC(=O)Nc1c(C)cccc1C(=O)OC | 2 | / | / | / | / | / | /
Cc1nn(C)cc1/C=N\NC(=O)c1ccc(Cn2cc(Cl)cn2)cc1 | -2 | 0% | -3% | 2% | 27µM* | 9.5µM* | ?
O=C(O)/C=C/c1cc(F)c(S(=O)(=O)N2CCN(S(=O)(=O)c3ccc4c(c3)OCCO4)CC2)cc1F | / | / | / | 3% | / | / | /
O=C(Nc1ccc(Cl)c([N+](=O)[O-])c1)c1cnccn1 | 1 | 0% | -6% | -28% | -27% | / | /
Cc1ccc(/C=c2\sc3nc(-c4ccccc4Br)nn3c2=O)o1 | 3 | 4% | -11% | 17% | ? | / | /
O=S1(=O)CCOC(CO)CN1Cc1ccc(Cl)c(Cl)c1 (stereo unspecified) | 1 | 1% | -7% | 0% | ? | ? | ?
O=C1Nc2cc(Cl)c(Cl)cc2N(O)N1c1ccc(Cl)c(Cl)c1 | 0 | -1% | -7%[11.5 µM] | 6% | 13µM* | 11% | -15%
Cc1nnc(SCC2=C(C(=O)O)N3C(=O)C(NC(=O)Cn4nc(C(F)F)cc4C)C3SC2)s1 (stereo unspecified) | -8 | 0% | ? | ? | -10% | / | /
c1nc(NCCc2cnc[nH]2)c2ccc(-c3ccc4c(c3)OCO4)cc2n1 | / | / | / | 6% | / | / | /
COc1ccc(NC(=O)C(=O)NNC(=O)c2cccs2)c(OC)c1 | 1 | 1% | 0% | -23% | 25% | / | /
Clc1ccc(CN2C3=NCCCN3c3ccccc32)cc1 | 6 | 0% | -6% | -4% | 15µM* | 24µM* | 30µM*
CC(=O)c1c(C)nc(-c2ccc(Cl)cc2)nc1N=CN(C)C | 5 | -2% | -8% | 13% | 2.7µM* | 9.5µM* | 12µM*
Cc1c(Br)cc(F)c([S+](=O)([O-])N2CCN([S+](=O)([O-])c3ccc4c(c3)OCCO4)CC2)c1F | / | / | / | 2% | / | / | /
COc1ccc(NC(=S)NCCc2ccccc2)c(C)c1 | 0 | 1% | -7% | -6% | -2% | / | /
Nc1nnc(Cc2cccc(Br)c2)s1 | 3 | 7% | -4% | -1% | ? | 21µM* | 30µM*
O=C(Cc1ccc(Cl)c(Cl)c1)OCC(=O)c1ccc[nH]1 | 2 | 3% | -8% | 30% | ? | 9.5µM* | 19µM*
CC(C)CNC(=O)c1cccc(NC(=O)c2ccc(Cl)c([N+](=O)[O-])c2)c1 | -12 | 1% | 7% | 7% | 24µM* | 11µM* | 21µM*
